Compound activity deposited in PubChem by Johns Hopkins Ion Channel Center.
This is a sample that favours compounds with a hit; in the whole collection about 1.6% have one here.
KCNQ2 pot – KCNQ2 (rat) channel potentiation | O88943 | CHO-K1 KCNQ2, FluxOR thallium flux fluorescence; hits give high values | 0.54% of 310,000 active | B-score at 10 µM;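 active = fluorescence ratio B-score at least 3 SD of library B-scores, with initial fluorescence B-score within 3 of them, cut at about 5.3 in these data; same plate scores as AID 2156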;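 also: B-score of peak minus minimum over baseline fluorescence ratio after K+ and Tl+ stimulus; positive B-score means potentiation of KCNQ2 with more thallium influx and brighter signal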
Target sequence (O88943 whole entry, looked up): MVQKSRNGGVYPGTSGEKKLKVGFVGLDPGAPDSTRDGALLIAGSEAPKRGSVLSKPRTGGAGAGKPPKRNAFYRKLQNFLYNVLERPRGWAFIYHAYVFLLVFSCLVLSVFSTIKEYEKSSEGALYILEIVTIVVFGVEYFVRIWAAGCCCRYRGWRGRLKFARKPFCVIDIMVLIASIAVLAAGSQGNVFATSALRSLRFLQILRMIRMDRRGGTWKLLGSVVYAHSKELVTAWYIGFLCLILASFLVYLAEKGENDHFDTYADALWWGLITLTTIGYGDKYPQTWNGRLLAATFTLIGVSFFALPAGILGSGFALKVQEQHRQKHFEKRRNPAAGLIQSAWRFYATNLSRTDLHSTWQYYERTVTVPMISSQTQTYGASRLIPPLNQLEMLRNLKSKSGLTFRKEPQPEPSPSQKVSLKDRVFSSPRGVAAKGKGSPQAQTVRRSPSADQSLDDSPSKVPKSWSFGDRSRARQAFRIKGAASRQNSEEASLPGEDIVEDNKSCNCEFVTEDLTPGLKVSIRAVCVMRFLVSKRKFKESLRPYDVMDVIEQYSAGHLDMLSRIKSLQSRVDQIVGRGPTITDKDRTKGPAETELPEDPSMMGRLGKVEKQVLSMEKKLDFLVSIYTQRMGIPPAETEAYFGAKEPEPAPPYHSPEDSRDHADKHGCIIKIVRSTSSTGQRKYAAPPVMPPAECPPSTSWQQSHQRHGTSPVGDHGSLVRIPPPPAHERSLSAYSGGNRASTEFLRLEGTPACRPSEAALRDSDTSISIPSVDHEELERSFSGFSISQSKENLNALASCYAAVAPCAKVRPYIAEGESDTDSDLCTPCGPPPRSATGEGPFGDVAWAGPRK
KCNQ2 block – KCNQ2 (rat) channel inhibition. O88943. CHO-K1 KCNQ2, FluxOR thallium flux, 20 min; hits give low values. B-score at 10 µM. 1.1% of 310,000 active. AID 2156;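 active = fluorescence ratio B-score at most minus 3 library SDs, with starting brightness B-score within 2 library SDs, cut at about -5.5 in these data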
KCNQ2 inh conf – confirmation of rat KCNQ2 potassium channel inhibitors | shares compounds with KCNQ2 block | KCNQ2-expressing cells, thallium flux, inhibition; hits give low values | activity change, negative = inhibition, % at 10 µM | 57% of 1,000 active | AID 493025
KCNQ1 spec – KCNQ2 inhibitor that also affects human KCNQ1 channel; KCNQ1-expressing cells, FluxOR thallium flux fluorescence; hits give low values; 15% of 1,000 active; AID 493026; activity change, negative = inhibition, % at 10 µM; shares compounds with KCNQ2 block;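 active = activity change at least 3 SD of negative controls below their mean in both duplicate wells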;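 also: CHO cells stably transfected with KCNQ1 and depolarized by potassium stimulus; peak minus minimum fluorescence over baseline after thallium addition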
CHO Tl ctr – counter-screen for KCNQ2 inhibitors: effect in parental CHO cells; shares compounds with KCNQ2 block; thallium flux counter-screen; hits give low values; activity change, % at 10 µM; 14% of 1,000 active; AID 493029
KCNQ2 inh confirm – rat KCNQ2 inhibition confirmed by electrophysiology; shares compounds with KCNQ2 block; KCNQ2-expressing cells, automated patch clamp current; calls only at 10 µM; 49% of 550 active; AID 588531
Numbers stand for hits. Unless noted, no rule for the calls is given here.

What do the screens show for `Cc1cc(=O)n2nc(N3CCCC(C(=O)NC4CCCCC4C)C3)sc2n1` (configuration not stated)?
KCNQ2 block: inactive

What do the screens show for `COc1cc2c(cc1OC)C(NC(=O)c1ccc(C)cc1)CC2=O` (configuration not stated)?
KCNQ2 pot: inactive; KCNQ2 block: inactive

Results for CCOC(=O)CC1(NC(=O)C2CCC(=O)N(Cc3ccccc3OC)C2)CCCCC1 (configuration not stated) ?
KCNQ2 pot: inactive; KCNQ2 block: inactive

How did Cc1ccc(NC(=O)COC(=O)C2CC(=O)N(Cc3ccccc3)C2)cc1S(=O)(=O)N(C)C (configuration not stated) do in these assays?
KCNQ2 block: inactive

How did COc1ccc2oc(C(=O)OCC(=O)N(Cc3ccccc3)C(C)(C)C)c(C)c2c1 do in these assays?
KCNQ2 pot: inactive; KCNQ2 block: -9.4; KCNQ2 inh conf: inactive; KCNQ1 spec: inactive; CHO Tl ctr: inactive

Results for CC(C)OC(=O)C(C)Nc1ccc(F)c(Cl)c1 (configuration not stated) ?
KCNQ2 block: inactive

How did O=C(CCSc1ccc(Cl)c(Cl)c1)NC12CC3CC(CC(C3)C1)C2 do in these assays?
KCNQ2 pot: inactive; KCNQ2 block: -10.7; KCNQ2 inh conf: inactive; KCNQ1 spec: inactive; CHO Tl ctr: inactive

Results for O=[N+]([O-])c1cc(Br)c(Nc2ccccc2)c([N+](=O)[O-])c1 ?
KCNQ2 block: inactive

Results for COc1ccc(-c2cc3ccc(OC(C)C(=O)O)cc3oc2=O)cc1 (configuration not stated) ?
KCNQ2 block: inactive

How did Cc1ccc(SCCNC(=S)Nc2ccccc2)cc1 do in these assays?
KCNQ2 block: inactive

What do the screens show for `CCOC(=O)N1CCC(n2c(SCC(=O)N3CCC(C)CC3)nc3ccccc3c2=O)CC1`?
KCNQ2 pot: inactive; KCNQ2 block: -7.77; KCNQ2 inh conf: inactive; KCNQ1 spec: inactive; CHO Tl ctr: inactive

Results for O=S1(=O)N=C(N(Cc2cccs2)c2ccc(O)cc2)c2ccccc21 ?
KCNQ2 block: inactive

How did COC(=O)CCC(=O)Nc1cccc2ccccc12 do in these assays?
KCNQ2 pot: inactive; KCNQ2 block: inactive

Results for O=C1C(=Nc2cccc(Cl)c2)CC(c2ccc(Cl)cc2)N1c1cccc(Cl)c1 (configuration not stated) ?
KCNQ2 block: inactive

Results for CCN(CC)S(=O)(=O)c1ccc(Cl)c(OC)c1 ?
KCNQ2 pot: inactive; KCNQ2 block: inactive

How did Clc1ccc(-n2cnnn2)cc1 do in these assays?
KCNQ2 pot: inactive; KCNQ2 block: inactive

What do the screens show for `OCCN1CCN(Cc2cc(Cl)c3cccnc3c2O)CC1`?
KCNQ2 pot: inactive; KCNQ2 block: inactive

What do the screens show for `N#C/C(=C/c1ccc(N2CCCCCC2)o1)c1ccc(Cl)cc1`?
KCNQ2 pot: inactive; KCNQ2 block: -8.4; KCNQ2 inh conf: -31%; KCNQ1 spec: -28%; CHO Tl ctr: -22%; KCNQ2 inh confirm: inactive

What do the screens show for `CCOP(=O)(OCC)C(NC(=O)Nc1c(C)cc(C)cc1C)c1ccccc1` (configuration not stated)?
KCNQ2 pot: inactive; KCNQ2 block: -9.2; KCNQ2 inh conf: -21%; KCNQ1 spec: inactive; CHO Tl ctr: inactive; KCNQ2 inh confirm: active

What do the screens show for `CCN1/C(=C/C=C/c2sc3ccccc3[n+]2CC)Sc2ccccc21`?
KCNQ2 pot: inactive; KCNQ2 block: -6.9; KCNQ2 inh conf: inactive; KCNQ1 spec: inactive; CHO Tl ctr: inactive

Results for Cc1ccc(S(=O)(=O)Nc2c(O)ccc3ccccc23)cc1 ?
KCNQ2 pot: inactive; KCNQ2 block: inactive

Results for COCCn1cc(C(=O)NCc2ccco2)c2c3ccccc3n(C)c2c1=O ?
KCNQ2 pot: inactive; KCNQ2 block: inactive

How did NC(=O)c1[nH]cnc1N do in these assays?
KCNQ2 pot: inactive; KCNQ2 block: inactive

Results for Cc1ccc(-c2nc(C(=O)NCC3CCCO3)cc3c2[nH]c2ccccc23)cc1 (configuration not stated) ?
KCNQ2 pot: inactive; KCNQ2 block: -12; KCNQ2 inh conf: -28%; KCNQ1 spec: inactive; CHO Tl ctr: inactive; KCNQ2 inh confirm: inactive

How did COc1ccc(Nc2ccccc2NC(=O)c2ccccc2Br)cc1 do in these assays?
KCNQ2 pot: inactive; KCNQ2 block: -9.6; KCNQ2 inh conf: -22%; KCNQ1 spec: inactive; CHO Tl ctr: inactive; KCNQ2 inh confirm: active

Results for CC(C)C1COS(=O)(=O)NC1CC(=O)SC(C)(C)C (configuration not stated) ?
KCNQ2 pot: inactive; KCNQ2 block: inactive

Results for CCOC(=O)c1cc2c(=O)n3ccccc3nc2n(CCCOC)c1=NC(=O)C(C)(C)C ?
KCNQ2 pot: inactive; KCNQ2 block: inactive

How did Cc1c(C(=O)N2CCCC2)c(S(=O)(=O)N2CCN(c3ccccc3F)CC2)c(C)n1C do in these assays?
KCNQ2 block: inactive

Results for CCCN(CCC)C(=O)Cc1coc2ccc3ccccc3c12 ?
KCNQ2 pot: inactive; KCNQ2 block: -7.3; KCNQ2 inh conf: inactive; KCNQ1 spec: inactive; CHO Tl ctr: inactive

How did Cc1cc(C)nc(NC(=O)c2cc(-c3ccc4c(c3)OCO4)nc3ccccc23)c1 do in these assays?
KCNQ2 pot: inactive; KCNQ2 block: -7.73; KCNQ2 inh conf: -31.5%; KCNQ1 spec: inactive; CHO Tl ctr: inactive; KCNQ2 inh confirm: active

Results for OC(CNCCc1ccccc1)COc1ccc(OCC(O)CNCCc2ccccc2)cc1 (configuration not stated) ?
KCNQ2 block: inactive

Results for O=C(Nc1nc2c(ccc3ccccc32)s1)c1cc([N+](=O)[O-])ccc1N1CCOCC1 ?
KCNQ2 pot: inactive; KCNQ2 block: -9.55; KCNQ2 inh conf: -25.0%; KCNQ1 spec: inactive; CHO Tl ctr: inactive; KCNQ2 inh confirm: inactive

How did CCN(CC)CCNC(=O)c1ccc(NC(=O)c2cn(-c3ccccc3)nc2-c2cccs2)cc1 do in these assays?
KCNQ2 pot: inactive; KCNQ2 block: -12; KCNQ2 inh conf: -42%; KCNQ1 spec: -50%; CHO Tl ctr: -37%; KCNQ2 inh confirm: active

What do the screens show for `COc1ccc(CCNC(=O)CNCCc2ccc(F)cc2)cc1`?
KCNQ2 pot: inactive; KCNQ2 block: inactive

What do the screens show for `Cc1nnc(SCC(=O)NC(C)(C)C)n1NCc1c(F)cccc1Cl`?
KCNQ2 pot: inactive; KCNQ2 block: inactive

How did CCOc1ccc(Cc2c(Cl)nc(N)nc2Cl)cc1 do in these assays?
KCNQ2 block: inactive

How did Cc1ccc(O)c(C2=NNC(c3ccc(Cl)cc3)C2)c1 (configuration not stated) do in these assays?
KCNQ2 block: inactive
